Compounds with a hit are over-represented: about 2.1% of the library has one in this group of screens.
PAX8 inh HTS = PAX8 transcriptional activity inhibition; RMG-I TPO-luciferase reporter, SteadyGlo, 24 h; inhibition, % at 12.6 µM; 1.2% of 360,000 active;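 active means mean replicate inhibition at least 60% with every replicate also reaching 60%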;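 further: luciferase light reporting Pax8 driven TPO promoter activity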
EBV LMP1 NFkB = Epstein-Barr LMP1 NF-kappaB reporter inhibition; LMP1-induced NF-kappaB luciferase reporter cells, luminescence; inhibition, % at 12.5 µM; 0.69% of 350,000 active; in the data active means inhibition above about 41%
aSyn UTR inh = MLPCN primary screen, SNCA 5' untranslated region | 0.82% of 300,000 active | inhibition, % (tested at 7.5 µM) | alpha-synuclein 5'UTR reporter, inhibitor activity; in the data active means inhibition above about 60%;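 further: H4 neuroglioblastoma cells stably carrying SNCA 5'UTR luciferase fusion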
Shn3 inh set2 = Schnurri-3 reporter inhibition in Clone20 osteoblasts | AID 588674 | 0.52% of 360,000 active | Clone20 osteoblast Shn3 3'UTR firefly luciferase, 24 h | inhibition, % at 12.5 µM;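 active means mean inhibition of at least 75% with every replicate also reaching 75%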
MITF TRPM1 inh = reduces MITF-dependent TRPM1 promoter luciferase signal; inhibition, % at 12.5 µM; SK-MEL-5 TRPM1 promoter luciferase, 24 h; 0.83% of 330,000 active;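 active means mean inhibition across replicates of 60% or more, whatever share of single replicates reaches that level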
A number is an active result; – = inactive; ? = inconclusive; · = not tested or not shown.

SMILES	PAX8 inh HTS	EBV LMP1 NFkB	aSyn UTR inh	Shn3 inh set2	MITF TRPM1 inh
CCOc1ccc(NC(=O)Nc2ccc3nsnc3c2)cc1	–	–	–	–	–
O=C1/C(=C/c2cccs2)Cc2ccccc21	–	–	–	–	–
CN1c2ccc(-c3cccc(C#N)c3)cc2[C@H]2[C@H](CCN2S(=O)(=O)c2ccccc2F)[C@H]1CO	102	·	·	·	·
O=C1[C@H]2CCCC[C@H]2C(=O)N1CCCCN1CCN(c2nsc3ccccc23)CC1	–	61.8	–	–	–
COc1cc2c(c(OC)c1OC)-c1ccc(SC)c(=O)cc1C(NC(=O)C(F)(F)F)CC2 (stereo not drawn)	87	–	·	–	–
C[C@@H]1CCCCO[C@H](CN(C)Cc2ccc(Cl)c(Cl)c2)[C@@H](C)CN([C@H](C)CO)C(=O)c2cc(NC(=O)Nc3ccc(F)cc3)ccc2O1	–	·	·	·	·
CCCCc1c(-c2ccccc2)ncn1CCc1ccccc1OC	–	·	·	·	·
COc1cccc(/C=N/NC(=O)c2cc(-c3ccccn3)nc3ccccc23)c1O	68	–	·	?	–
COc1cc(C(CCN2CCCC(C)C2)c2c(OC)cc(OC)c3c(-c4ccccc4)cc(=O)oc23)cc(OC)c1OC (stereo not drawn)	·	–	–	–	89.8
CC(=O)OC(C)(C)/C=C/C(=O)[C@](C)(O)C1[C@H](O)C[C@@]2(C)C3CC=C4C(C=C(O[C@@H]5O[C@H](CO)[C@@H](O)[C@H](O)[C@H]5O)C(=O)C4(C)C)[C@]3(C)C(=O)C[C@]12C (stereo partly drawn)	102	–	·	–	–
O=C(NNC(=O)C1CCN(S(=O)(=O)c2ccc(Cl)cc2)CC1)c1ccccc1O	–	–	–	87	–
O=C(CS(=O)(=O)c1ccccc1)Nc1ncc([N+](=O)[O-])s1	–	–	–	–	–
COCc1nnc(NC(=O)CCS(=O)(=O)c2ccccc2)s1	66	–	–	–	–
CCCC(=O)Nc1sc(C(=O)Nc2cccc(N)c2)c(C)c1C(=O)OC	–	–	–	–	–
COc1ccc(Nc2nc(N)c([N+](=O)[O-])c(NC3CCCCC3)n2)cc1	–	–	62	–	–
Cc1ccc(C(=O)C2CCN(CC(=O)NCc3ccc(F)cc3)CC2)cc1	–	–	–	–	–
O=C(N/N=C/c1cccc([N+](=O)[O-])c1)c1cccc(Br)c1	–	–	–	–	–
C[C@@H]1CN([C@H](C)CO)C(=O)c2cccc(NC(=O)Nc3cccc4ccccc34)c2O[C@@H]1CN(C)C(=O)Nc1ccc(C(F)(F)F)cc1	–	·	·	·	·
O=S(=O)(c1ccccc1F)N1CC[C@@H]2[C@H](CO)Nc3ccc(C4=CCCCC4)cc3[C@@H]21	89.5	·	·	·	·
C[C@@H]1CCCCO[C@@H](CN(C)S(=O)(=O)c2ccc(Cl)cc2)[C@H](C)CN([C@H](C)CO)C(=O)c2cc(NC(=O)Nc3ccc(C(F)(F)F)cc3)ccc2O1	70.3	·	·	·	·
COCCn1c(SCC(=O)c2c(-c3ccccc3)n(C)c3ccccc23)nnc1-c1ccncc1	–	–	–	–	–
C(/C=C/c1ccccn1)=C\c1ccccc1	–	–	–	–	–
CCOC(=O)C1=C(C)NC(C)=C(C(=O)OCC)C1C(=O)OCC(=O)NCc1ccco1	·	–	·	95.9	–
CCCCn1c(SCC(=O)Nc2nnc(C)s2)nnc1-c1ccoc1C	·	–	–	–	–
CC1(C)Nc2ccccc2C(=O)N1NC(=O)c1ccccc1	–	–	–	–	–
SMILES	PAX8 inh HTS	EBV LMP1 NFkB	aSyn UTR inh	Shn3 inh set2	MITF TRPM1 inh
COc1ccc(C(=O)N2C[C@H]3[C@@H](c4ccccc42)[C@@H](CO)N3C(=O)c2ccc(F)cc2)cc1	–	·	·	·	·
CCN1/C(=C/c2cccc[n+]2C)Sc2ccc(OC)cc21	71	–	–	–	–
COc1cc(OC)cc(C(=O)NNC(=O)c2ccc3ccccc3n2)c1	–	–	·	–	–
Cc1ccc(NC(=O)/C=N/OCC(=O)NCc2ccccc2Cl)cc1	–	48	–	–	–
Nc1nn(-c2ccccc2)c(N)c1N=Nc1ccccc1	–	–	–	–	–
CCC(=O)Nc1ccc2c(c1)C(=O)N(C)[C@H]1CC[C@H](CC(=O)NCc3ccccc3Cl)O[C@H]1CO2	–	·	·	·	·
CCOC(=O)C1=C(C)N(CCCC(=O)O)C(=O)NC1c1ccccc1 (stereo not drawn)	–	–	–	–	–
C=CCn1c(C)c(/C=C/c2cc[n+](C)cc2)c2ccccc21	–	–	–	–	–
COc1cc(SC)ccc1C(=O)Nc1nc2ccccc2[nH]1	114	96	131	96	97
COc1ccc(C(=O)Nc2cc(Cl)ccc2Cl)c(OC)n1	·	–	–	–	–
COc1ccccc1C(=O)Nc1nc2ccccc2[nH]1	129	88	100	91	96
Cc1ccc2nc(N(CCCN(C)C)C(=O)CCc3ccccc3)sc2c1	–	–	–	–	–
Cc1ccc(NC(=S)NCCN2CCOCC2)cc1F	–	–	–	–	–
COC(CNC(=O)c1cccnc1)OC	–	–	–	–	–
CC(C)Oc1ccccc1C1Nc2ccccc2C(=O)N1c1ccc2c(c1)OCCO2 (stereo not drawn)	·	–	68	–	–
CCCCc1nnc(NC(=O)CCS(=O)(=O)c2ccc(C)cc2)s1	79	–	·	–	–
Cc1ccc(C)c(S(=O)(=O)Nc2ccc(-n3cnnn3)cc2)c1	·	–	·	83	–
COc1ccc(C(=O)/C(C#N)=N/Nc2ccc([N+](=O)[O-])cc2)cc1	90	–	102	89	72
CC(C)CC#Cc1ccc2c(c1)O[C@H](CN(C)S(=O)(=O)c1ccc(F)cc1)[C@H](C)CN([C@@H](C)CO)S2(=O)=O	98	·	·	·	·
O=C(c1ccc(Br)cc1)C(CN1CCOCC1)c1ccccc1 (stereo not drawn)	–	–	–	96.2	–
C#CCOc1ccc(C2C3=C(COC3=O)Nc3cc4c(cc32)OCO4)cc1OC (stereo not drawn)	86	–	132	–	–
O=S(=O)(c1ccccc1F)N1CC[C@@H]2[C@H](CO)Nc3ccc(-c4ccccc4)cc3[C@@H]21	–	·	·	·	·
CCOc1cc2c(c3c1C(c1ccccc1)N(S(=O)(=O)c1ccc(C)cc1)C3)C(=O)C=CC2=O (stereo not drawn)	–	·	·	98.7	·
CC(C)(C)OC(=O)N1Cc2ccccc2C[C@H]1C(=O)NCC(=O)Nc1ccc2c(c1)OCCO2	–	44	–	–	–
Cc1c(Cl)cccc1NC(=O)NCc1ccccn1	–	–	–	–	–
SMILES	PAX8 inh HTS	EBV LMP1 NFkB	aSyn UTR inh	Shn3 inh set2	MITF TRPM1 inh
C[C@@H]1CCCCO[C@H](CN(C)Cc2ccc(Cl)c(Cl)c2)[C@H](C)CN([C@@H](C)CO)C(=O)c2cc(NC(=O)Nc3ccc(F)cc3)ccc2O1	75	–	·	–	·
COc1c(Cl)cnn(-c2ccccc2)c1=O	–	–	–	–	–
O=c1cc(-c2ccccc2)cc(-c2ccccc2)n1O	–	–	–	92	–
C[C@@H]1CN([C@H](C)CO)C(=O)c2cc(NS(=O)(=O)c3ccc(F)cc3)ccc2O[C@@H](C)CCCCO[C@H]1CN(C)S(=O)(=O)c1ccc(Cl)cc1	98	·	·	·	·
COc1ccc(S(=O)(=O)N2CCCCN3[C@H](CO)[C@H](c4ccc(C5=CCCCC5)cc4)[C@H]3C2)cc1	64.6	·	·	·	·
Cc1cc(C)cc(CC2CC(=O)N(c3cc(C)on3)C2=O)c1 (stereo not drawn)	–	–	–	–	–
